Data taken from PubChem BioAssay (NCI).
About 83,000 compounds went through this panel and 20% of them were active in at least one assay; those are over-represented in the sample as a whole.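 A percent growth of 40 corresponds to 60% growth inhibition; 0 means no net growth; -100 means all cells died. Active threshold: below 10.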 A number with no mark means an inactive call. Active and inactive are the calls of the source.

system: MCF7 breast; assay: NCI-60 one-dose screen, 48 h (100 = growth as untreated, 0 = no growth, -100 = all killed); details: 10 µM unless noted

SMILES | growth
COc1cc(C2CC(c3ccccc3)=NN2C=O)ccc1Oc1nc2c(c(=O)n(C)c(=O)n2C)n1C (stereo not drawn) | 72.3%
COc1ccc2[nH]cc(C3(c4c[nH]c5ccc(OC)cc45)C(=O)Nc4ccc(F)cc43)c2c1 | 66.2%
CC1=CC(=O)OC1C/C=C(\C)CCC1[C@@]2(C)CCC[C@@](C)(C(=O)O)C2CC[C@@]1(C)O (stereo partly drawn) | 28.8%
CC1=C(/C=C/C(C)=C/C=C(C(=O)O)\C(C)=C\C(=O)O)C(C)(C)CCC1 | 93.8%
CCN(CCC#N)c1ccccc1 | 105%
CCCCOC(=O)c1cc(O)c(O)c(O)c1 | 84.9%
COc1cccc(-c2nc3sccn3c2-c2ccnc(NCCN3CCCNS3(=O)=O)n2)c1 | 100%
CC(=O)Oc1ccccc1C(=O)Nc1ncc([N+](=O)[O-])s1 | 49.7%
Cc1ccc([C@H]2c3[nH]c4ccccc4c3C[C@H]3C(=O)N(CCCCCCC(=O)NO)CC(=O)N23)cc1 | 35.5%
COc1ccc(-c2cc(-c3cn(-c4cccc(Cl)c4)nc3-c3ccc(OC)cc3)[nH]c(=S)n2)cc1 | 86.1%
CCn1c(Cc2ccccc2Nc2c(Cl)cccc2Cl)nnc1SCC(=O)Nc1ccccc1C(F)(F)F | 86.3%
COc1cc(/C=C/c2cc(/C=C/c3ccc(O)c(OC)c3)n(C(=O)c3ccccc3Br)n2)ccc1O | 20.2%
CCOC(=O)C(Cc1ccccc1)n1c(O)c(/C=N/c2ncc(Cc3ccc(Cl)cc3Cl)s2)sc1=S (stereo not drawn) | 3.1% (active)
